The sequences below were run against RASSF3 (assay: pooled miR-30 sensor sort-seq; sequence = guide strand). Conditions: shRNA.
Also: reference of the scale not given here.

Question: TGTATTTATGAACTTTCTCTTT was tested. Which sensor-assay potency score (higher = more potent) did it give?
Answer: The sensor-assay potency score (higher = more potent) was -0.702.

Question: For TATTTATGAACTTTCTCTTTGA, which sensor-assay potency score (higher = more potent) is on record?
Answer: Its sensor-assay potency score (higher = more potent) is -0.498.

Question: With TTTCTCTTTGATCTCCTCTTTG as the sequence, how does the sensor-assay potency score (higher = more potent) read?
Answer: The sensor-assay potency score (higher = more potent) was -0.943.

Question: Which sensor-assay potency score (higher = more potent) does the source give for TTTGATCTCCTCTTTGCTGAGG here?
Answer: The sensor-assay potency score (higher = more potent) was -0.279.

Question: TTGTCTGTGACTGCTAAGTTGT was tested. Which sensor-assay potency score (higher = more potent) did it give?
Answer: The sensor-assay potency score (higher = more potent) was -0.937.

Question: How did the sensor-assay potency score (higher = more potent) turn out when TTCAAGGTCATCTTCAACTTGT was run?
Answer: The sensor-assay potency score (higher = more potent) was 0.533.

Question: For TCTCTTTCTCAACATCTTGTTG, which sensor-assay potency score (higher = more potent) is on record?
Answer: Its sensor-assay potency score (higher = more potent) is -1.22.

Question: TTCATCTTCTTCCTTGTCCAAG was tested. Which sensor-assay potency score (higher = more potent) did it give?
Answer: Its sensor-assay potency score (higher = more potent) is -0.91.

Question: With TCTTTGATCTCCTCTTTGCTGA as the sequence, how does the sensor-assay potency score (higher = more potent) read?
Answer: The sensor-assay potency score (higher = more potent) was -0.385.

Question: TAAGTTGTATTTATGAACTTTC was tested. Which sensor-assay potency score (higher = more potent) did it give?
Answer: The sensor-assay potency score (higher = more potent) was -0.5.

Question: TTTGCTGAGGTAACTGTGGGTT was tested. Which sensor-assay potency score (higher = more potent) did it give?
Answer: The sensor-assay potency score (higher = more potent) was 0.0248.

Question: For TTTATGAACTTTCTCTTTGATC, which sensor-assay potency score (higher = more potent) is on record?
Answer: Its sensor-assay potency score (higher = more potent) is -0.905.

The sequences below were run against RASSF5 in the same assay as above. Conditions: shRNA.

Question: Which sensor-assay potency score (higher = more potent) does the source give for TTATATATAGCTATATGCCTTT here?
Answer: The sensor-assay potency score (higher = more potent) was -0.531.

Question: Which sensor-assay potency score (higher = more potent) does the source give for TTAAAAAGTGCAAACTTCTGGG here?
Answer: Its sensor-assay potency score (higher = more potent) is 0.479.

Question: Which sensor-assay potency score (higher = more potent) does the source give for TGAAGCTACACGAACAAGCTTG here?
Answer: The sensor-assay potency score (higher = more potent) was 0.101.

Question: With TTCTGGAAGAGCACTTGTCCGT as the sequence, how does the sensor-assay potency score (higher = more potent) read?
Answer: Its sensor-assay potency score (higher = more potent) is -0.498.

Question: For TTCTCTCGCGTGTTGTAGCTGT, which sensor-assay potency score (higher = more potent) is on record?
Answer: Its sensor-assay potency score (higher = more potent) is 0.0292.

Question: Which sensor-assay potency score (higher = more potent) does the source give for TAGCTGTCGATCTTCTGCTTGA here?
Answer: Its sensor-assay potency score (higher = more potent) is -0.141.

Question: How did the sensor-assay potency score (higher = more potent) turn out when TTCTCCTTTAGCACAAAGCTGA was run?
Answer: Its sensor-assay potency score (higher = more potent) is -0.406.

Question: With TTGTCCGTCCTTGTGTATCCGC as the sequence, how does the sensor-assay potency score (higher = more potent) read?
Answer: The sensor-assay potency score (higher = more potent) was -0.676.

Question: For TTAAGTGTGAACAACAGGCACC, which sensor-assay potency score (higher = more potent) is on record?
Answer: Its sensor-assay potency score (higher = more potent) is -0.19.

Question: TTGTCCACAACCATGAACTTCT was tested. Which sensor-assay potency score (higher = more potent) did it give?
Answer: Its sensor-assay potency score (higher = more potent) is 0.0348.

Question: Which sensor-assay potency score (higher = more potent) does the source give for TCGCGTGTTGTAGCTGTCGATC here?
Answer: The sensor-assay potency score (higher = more potent) was -1.47.

Question: TTTACAGTTAGTGCAGCGCAGC was tested. Which sensor-assay potency score (higher = more potent) did it give?
Answer: The sensor-assay potency score (higher = more potent) was -1.3.

Each sequence was assayed against RASSF8 in the same assay as above. Conditions: shRNA.

Question: With TTCTCTATAAGGGTGTACCTTC as the sequence, how does the sensor-assay potency score (higher = more potent) read?
Answer: Its sensor-assay potency score (higher = more potent) is -0.973.

Question: Which sensor-assay potency score (higher = more potent) does the source give for TTGATCTTTTGCTCTAGACGGA here?
Answer: Its sensor-assay potency score (higher = more potent) is -0.232.

Question: With TTGAAGTTGATCCTTCAGCTGT as the sequence, how does the sensor-assay potency score (higher = more potent) read?
Answer: Its sensor-assay potency score (higher = more potent) is -0.249.

Question: Which sensor-assay potency score (higher = more potent) does the source give for TTGATTGATTTGTCAATCTGAG here?
Answer: The sensor-assay potency score (higher = more potent) was -0.187.

Question: With TATTTCTTGAAGTTGATCCTTC as the sequence, how does the sensor-assay potency score (higher = more potent) read?
Answer: The sensor-assay potency score (higher = more potent) was 0.825.

Question: For TATTTCATTAGATTCCAGCTGT, which sensor-assay potency score (higher = more potent) is on record?
Answer: Its sensor-assay potency score (higher = more potent) is 1.11.

Question: Which sensor-assay potency score (higher = more potent) does the source give for TTCTATTTCATTAGATTCCAGC here?
Answer: The sensor-assay potency score (higher = more potent) was -0.148.

Question: TAAGGCTATGACAACCTCCTGG was tested. Which sensor-assay potency score (higher = more potent) did it give?
Answer: Its sensor-assay potency score (higher = more potent) is 0.0646.

Question: With TTAATTTGTTTTCACATTCTGT as the sequence, how does the sensor-assay potency score (higher = more potent) read?
Answer: Its sensor-assay potency score (higher = more potent) is -0.415.

Question: Which sensor-assay potency score (higher = more potent) does the source give for TACATCGTTTCTTTTGATCTTT here?
Answer: Its sensor-assay potency score (higher = more potent) is -0.624.

Question: How did the sensor-assay potency score (higher = more potent) turn out when TTAGCTTCTTCAACTCATCTGC was run?
Answer: Its sensor-assay potency score (higher = more potent) is 0.759.

Question: For TTTGCAGTTATTCAGCACCTTT, which sensor-assay potency score (higher = more potent) is on record?
Answer: Its sensor-assay potency score (higher = more potent) is -1.3.

What follows are sequences tested against RBFOX1 in the same assay as above. Conditions: shRNA.

Question: For TTCTAGAACTTAACAACTCCAC, which sensor-assay potency score (higher = more potent) is on record?
Answer: The sensor-assay potency score (higher = more potent) was -0.286.

Question: With TATTTGTCATTACACGTGCTGT as the sequence, how does the sensor-assay potency score (higher = more potent) read?
Answer: Its sensor-assay potency score (higher = more potent) is -1.1.

Question: How did the sensor-assay potency score (higher = more potent) turn out when TTATTCATTATCTAGCATCTGT was run?
Answer: Its sensor-assay potency score (higher = more potent) is 0.299.

Question: For AAACATTTGTCTGAGGTCCGGA, which sensor-assay potency score (higher = more potent) is on record?
Answer: Its sensor-assay potency score (higher = more potent) is 0.142.

Source: the OligoGym collection
